# In PubChem BioAssay (NCI):
# The panel holds about 79,000 compounds, 15% with a hit somewhere; the sample as a whole holds those more often. Unmarked numbers belong to inactive results. Active and inactive are the calls of the source. Rule as the data show it: active = growth inhibition above about 70%; inactive = the rest.
# Experiments:
# [1] = NCI Yeast Anticancer Drug Screen. Data for the rad52 strain (AID 147);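 also: 0% = growth of vehicle-treated control cultures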; details: S. cerevisiae rad52 mutant growth inhibition, stronger effect = higher value
# How it was run: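 Measured: yeast growth inhibition. System: strain with a defined DNA damage repair alteration. Reference: vehicle-treated control cultures.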
# [2] = NCI Yeast Anticancer Drug Screen. Data for the wt1 strain (AID 149);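 also: 0% = growth of vehicle-treated wt1 cultures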; details: S. cerevisiae wt1 strain (SPY 50644) growth inhibition, stronger effect = higher value
# How it was run: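 Vehicle-normalised growth inhibition; strain wt1; compound exposure.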
# [3] = NCI Yeast Anticancer Drug Screen. Data for the rad50EPP+ strain (AID 151);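 also: 0% = growth of vehicle-treated control cultures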; details: S. cerevisiae rad50 mutant strain, stronger effect = higher value
# How it was run: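 One strain with a rad50 alteration (rad50EPP+) was compound-treated, its growth then compared to that of vehicle controls.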
# [4] = NCI Yeast Anticancer Drug Screen. Data for the mgt1 strain (AID 153); details: S. cerevisiae mgt1 mutant growth inhibition, stronger effect = higher value
# How it was run: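 After exposure of the mgt1 yeast mutant to compound, growth was measured and reported as inhibition compared with vehicle controls.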
# [5] = NCI Yeast Anticancer Drug Screen. Data for the rad50 strain (AID 155);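 also: 0% = growth of vehicle-only cultures of the same strain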; details: S. cerevisiae rad50 strain growth inhibition, stronger effect = higher value
# How it was run: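 A DNA repair-deficient yeast mutant serves as the test organism; compound-induced growth inhibition is calculated against vehicle-treated cells.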
# [6] = NCI Yeast Anticancer Drug Screen. Data for the mec2-1 strain (AID 157); details: S. cerevisiae mec2-1 strain, stronger effect = higher value
# How it was run: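 Test agents were screened against the mec2-1 yeast strain, with defined DNA repair or cell cycle alteration. Growth was scored as inhibition against vehicle-only controls.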
# [7] = NCI Yeast Anticancer Drug Screen. Data for the rad14 strain (AID 159);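 also: 0% = growth of vehicle-treated control cultures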; details: S. cerevisiae rad14 strain growth inhibition, stronger effect = higher value
# How it was run: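 Vehicle-treated cultures served as the baseline for growth inhibition of a DNA repair-mutant yeast strain exposed to each compound.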
# [8] = NCI Yeast Anticancer Drug Screen. Data for the sgs1 mgt1 strain (AID 161);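 also: 0% = growth of cultures given vehicle only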; details: S. cerevisiae sgs1 mgt1 strain, stronger effect = higher value
# How it was run: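 Mutant yeast exposed to compound; growth scored against vehicle-only wells.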
# [9] = NCI Yeast Anticancer Drug Screen. Data for the CLN2oe strain (AID 163);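 also: 0% = growth of vehicle-only control cultures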; details: S. cerevisiae CLN2oe strain, stronger effect = higher value
# How it was run: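 Here, growth inhibition in a cell-cycle-altered yeast strain after compound exposure was quantified against vehicle control growth.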
# [10] = NCI Yeast Anticancer Drug Screen. Data for the cln2 rad14 strain (AID 165);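 also: 0% = growth equal to vehicle treated cultures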; details: S. cerevisiae cln2 rad14 strain, stronger effect = higher value
# How it was run: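 Growth of compound-exposed yeast (cln2 rad14 genotype) measured and expressed as inhibition relative to vehicle.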
# [11] = NCI Yeast Anticancer Drug Screen. Data for the bub3 strain (AID 167); details: S. cerevisiae bub3 mutant strain, stronger effect = higher value
# How it was run: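 Inhibition values come from growth of compound-treated mutant yeast normalised to vehicle-treated controls.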
# [12] = NCI Yeast Anticancer Drug Screen. Data for the wt2 strain (AID 169);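 also: 0% = growth of vehicle-treated yeast cultures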; details: S. cerevisiae wt2 strain growth inhibition, stronger effect = higher value
# How it was run: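 Genetically defined yeast strains from a DNA-repair/cell-cycle panel were used. Compound-exposed yeast growth was measured, and the inhibition was calculated relative to vehicle treatment.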
# [13] = NCI Yeast Anticancer Drug Screen. Data for the mlh1 strain (AID 171);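 also: 0% = growth of vehicle-treated control cultures of the same strain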; details: S. cerevisiae mlh1 strain growth inhibition, stronger effect = higher value
# How it was run: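 Here the genetically defined yeast mutant is grown with each compound, and the extent to which its growth falls below that of vehicle-exposed cells is reported.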
# [14] = NCI Yeast Anticancer Drug Screen. Data for the sgs1 strain (AID 173);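 also: 0% = growth of vehicle-only control cultures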; details: S. cerevisiae sgs1 mutant, stronger effect = higher value
# How it was run: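 Relative growth inhibition, referenced to vehicle, was determined in a yeast strain with a defined alteration affecting DNA damage repair or cell cycle control after compound exposure.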
# [15] = NCI Yeast Anticancer Drug Screen. Data for the mlh1 rad18 strain (AID 175); details: S. cerevisiae mlh1 rad18 strain growth inhibition, stronger effect = higher value
# How it was run: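 In this whole-cell yeast screen, a strain with altered DNA damage repair is challenged with compound, and its growth is measured against matched vehicle-treated controls.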
# [16] = at 5.0 µM (retest, dose inferred, filed as 0.5)
# [17] = at 50.0 µM (retest, dose inferred, filed as 5.0)
smiles,measurement,setting,value
CC(=O)Nc1ccc(SC(C)=O)cc1,growth inhibition,[1]; at 1.2 µM,0%
same,growth inhibition,[1]; at 3.7 µM,-21%
same,growth inhibition,[1]; at 11.0 µM,-2%
same,growth inhibition,[1]; at 33.0 µM,58%
same,growth inhibition,[1]; at 100.0 µM,86% (active)
same,growth inhibition,[2]; at 1.2 µM,-36%
same,growth inhibition,[2]; at 3.7 µM,-30%
same,growth inhibition,[2]; at 11.0 µM,-18%
same,growth inhibition,[2]; at 33.0 µM,43%
same,growth inhibition,[2]; at 100.0 µM,85% (active)
same,growth inhibition,[3]; at 1.2 µM,-29%
same,growth inhibition,[3]; at 3.7 µM,-22%
same,growth inhibition,[3]; at 11.0 µM,-6%
same,growth inhibition,[3]; at 33.0 µM,-1%
same,growth inhibition,[3]; at 100.0 µM,29%
same,growth inhibition,[4]; at 1.2 µM,-55%
same,growth inhibition,[4]; at 3.7 µM,-45%
same,growth inhibition,[4]; at 11.0 µM,-32%
same,growth inhibition,[4]; at 33.0 µM,44%
same,growth inhibition,[4]; at 100.0 µM,86% (active)
same,growth inhibition,[5]; at 1.2 µM,-29%
same,growth inhibition,[5]; at 3.7 µM,-4%
same,growth inhibition,[5]; [16],80% (active)
same,growth inhibition,[5]; at 11.0 µM,7%
same,growth inhibition,[5]; at 33.0 µM,59%
same,growth inhibition,[5]; [17],100% (active)
same,growth inhibition,[5]; at 50.0 µM,70.7% (active)
same,growth inhibition,[5]; at 100.0 µM,86% (active)
same,growth inhibition,[6]; at 1.2 µM,-41%
same,growth inhibition,[6]; at 3.7 µM,-45%
same,growth inhibition,[6]; [16],72% (active)
same,growth inhibition,[6]; at 11.0 µM,-9%
same,growth inhibition,[6]; at 33.0 µM,62%
same,growth inhibition,[6]; [17],100% (active)
same,growth inhibition,[6]; at 50.0 µM,56.8%
same,growth inhibition,[6]; at 100.0 µM,86% (active)
same,growth inhibition,[7]; at 1.2 µM,-27%
same,growth inhibition,[7]; at 3.7 µM,-38%
same,growth inhibition,[7]; at 11.0 µM,-5%
same,growth inhibition,[7]; at 33.0 µM,56%
same,growth inhibition,[7]; at 100.0 µM,88% (active)
same,growth inhibition,[8]; [16],-6%
same,growth inhibition,[8]; [17],78% (active)
same,growth inhibition,[8]; at 50.0 µM,60.6%
same,growth inhibition,[9]; at 1.2 µM,-5%
same,growth inhibition,[9]; at 3.7 µM,-17%
same,growth inhibition,[9]; at 11.0 µM,12%
same,growth inhibition,[9]; at 33.0 µM,47%
same,growth inhibition,[9]; at 100.0 µM,85% (active)
same,growth inhibition,[10]; [16],44%
same,growth inhibition,[10]; [17],85% (active)
same,growth inhibition,[10]; at 50.0 µM,66.7%
same,growth inhibition,[11]; at 1.2 µM,-25%
same,growth inhibition,[11]; at 3.7 µM,-6%
same,growth inhibition,[11]; [16],18%
same,growth inhibition,[11]; at 11.0 µM,0%
same,growth inhibition,[11]; at 33.0 µM,63%
same,growth inhibition,[11]; [17],77% (active)
same,growth inhibition,[11]; at 50.0 µM,55.6%
same,growth inhibition,[11]; at 100.0 µM,87% (active)
same,growth inhibition,[12]; at 1.2 µM,-22%
same,growth inhibition,[12]; at 3.7 µM,-23%
same,growth inhibition,[12]; at 11.0 µM,-10%
same,growth inhibition,[12]; at 33.0 µM,54%
same,growth inhibition,[12]; at 100.0 µM,88% (active)
same,growth inhibition,[13]; at 1.2 µM,-25%
same,growth inhibition,[13]; at 3.7 µM,-26%
same,growth inhibition,[13]; at 11.0 µM,6%
same,growth inhibition,[13]; at 33.0 µM,54%
same,growth inhibition,[13]; at 100.0 µM,86% (active)
same,growth inhibition,[14]; at 1.2 µM,-30%
same,growth inhibition,[14]; at 3.7 µM,-9%
same,growth inhibition,[14]; at 11.0 µM,10%
same,growth inhibition,[14]; at 33.0 µM,65%
same,growth inhibition,[14]; at 100.0 µM,88% (active)
same,growth inhibition,[15]; [16],60%
same,growth inhibition,[15]; [17],100% (active)
same,growth inhibition,[15]; at 50.0 µM,72.3% (active)
